According to PubChem BioAssay (NCATS):
Inconclusive results are not listed. Active and inactive are the calls of the source. Unless noted, calls follow the shape of the dose curve; as a rule, active = well fitted curve in the direction sought with a large enough effect; inconclusive = small, poorly fitted or top-dose-only effect, or another doubt; inactive = no such curve, though single readings can be large; an effect the other way counts as inactive or inconclusive.

molecular target: Cytochrome P450 3A4 (Homo sapiens) (UniProt P08684); assay: qHTS Assay for Activators of Cytochrome P450 3A4 (AID 885); conditions: recombinant CYP3A4, Luciferin-PPXE luminescence, 60 min; series mostly up to 57.1 µM; activity change, positive = activation: at the top concentration; also: nearly all actives have a fitted effect of over 65% in size
Sequence (P08684 whole entry, looked up): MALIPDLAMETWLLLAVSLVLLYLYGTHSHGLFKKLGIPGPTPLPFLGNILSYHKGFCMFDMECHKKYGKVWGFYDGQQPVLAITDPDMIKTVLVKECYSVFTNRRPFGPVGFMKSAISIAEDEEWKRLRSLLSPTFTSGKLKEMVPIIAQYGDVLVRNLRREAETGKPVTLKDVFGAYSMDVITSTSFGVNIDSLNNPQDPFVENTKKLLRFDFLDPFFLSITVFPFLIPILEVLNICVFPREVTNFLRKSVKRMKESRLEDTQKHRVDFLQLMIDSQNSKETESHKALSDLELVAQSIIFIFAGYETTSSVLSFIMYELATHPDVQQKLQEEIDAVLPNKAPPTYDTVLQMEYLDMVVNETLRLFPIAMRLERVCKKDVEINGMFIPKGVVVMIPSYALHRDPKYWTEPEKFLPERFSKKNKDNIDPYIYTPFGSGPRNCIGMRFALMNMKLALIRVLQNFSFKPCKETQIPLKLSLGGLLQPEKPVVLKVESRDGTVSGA
Outline: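 Activators are scored by enhanced luminescence from CYP3A4 conversion of luciferin-PPXE (25uM, equal to KM) to luciferin, after 60 min at RT with an NADPH-regenerating system.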

Row | Compound | activity change, positive = activation | outcome
1 | O=C1NC(=O)C(c2ccccc2[N+](=O)[O-])=C1Nc1ccc(O)c(Cl)c1 | -41.9% (inactive) | 
2 | O=C(O)c1cccnc1Nc1cccc(C(F)(F)F)c1 | -43.3% (inactive) | 
3 | CC1(C)NC(=O)N(c2ccc([N+](=O)[O-])c(C(F)(F)F)c2)C1=O | -45.2% (inactive) | 
4 | NNc1nncc2ccccc12 |  | inactive
5 | O=Nc1c(-c2c(O)[nH]c3cc(Br)ccc23)[nH]c2ccccc12 | -86.5% (inactive) | 
6 | O=c1c(O)c(-c2cc(O)c(O)c(O)c2)oc2cc(O)cc(O)c12 |  | inactive
7 | C[C@@H](N)C1CCC(C(=O)Nc2ccncc2)CC1 (stereo partly specified) | -70.8% (inactive) | 
8 | O=c1cc(N2CCOCC2)oc2c(-c3ccccc3)cccc12 |  | inactive
9 | CC(C)c1ccc2c(c1)c(SC(C)(C)C)c(CC(C)(C)C(=O)O)n2Cc1ccc(Cl)cc1 | -52.6% (inactive) | 
10 | Cc1c(OCC(F)(F)F)ccnc1CS(=O)c1nc2ccccc2[nH]1 (stereo unspecified) | -102% (inactive) | 
11 | O=C1c2c(O)cc(O)cc2OC(c2ccc(O)c(O)c2)C1O (stereo unspecified) | -37.2% (inactive) | 
12 | Cc1cccc(CN2CCN(C(c3ccccc3)c3ccc(Cl)cc3)CC2)c1 (stereo unspecified) | -83.4% (inactive) | 
13 | COC(=O)C1=C(C)NC(C)=C(C(=O)OC(C)C)C1c1cccc2nonc12 (stereo unspecified) | -63.9% (inactive) | 
14 | COc1ccccc1N1CCN(CCN(C(=O)C2CCCCC2)c2ccccn2)CC1 | -86% (inactive) | 
15 | Cc1cc2cc3c(C)cc(=O)oc3c(C)c2o1 |  | inactive

molecular target: Cytochrome P450 2D6 (Homo sapiens) (UniProt P10635); assay: qHTS Assay for Inhibitors and Substrates of Cytochrome P450 2D6 (AID 891); conditions: recombinant CYP2D6, luciferin-ME EGE luminescence; series mostly up to 57.1 µM; activity change, negative = inhibition: at the top concentration; also: nearly all actives have a fitted effect of over 60% in size; also: potency is read from the fitted curve at half-maximal effect;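 as to activity change, negative = inhibition: luciferin methyl ether substrate demethylated by CYP2D6 with NADPH regeneration; % is scaled to controls: 0 for no effect and ±100 for the full control effect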
Sequence (P10635 whole entry, looked up): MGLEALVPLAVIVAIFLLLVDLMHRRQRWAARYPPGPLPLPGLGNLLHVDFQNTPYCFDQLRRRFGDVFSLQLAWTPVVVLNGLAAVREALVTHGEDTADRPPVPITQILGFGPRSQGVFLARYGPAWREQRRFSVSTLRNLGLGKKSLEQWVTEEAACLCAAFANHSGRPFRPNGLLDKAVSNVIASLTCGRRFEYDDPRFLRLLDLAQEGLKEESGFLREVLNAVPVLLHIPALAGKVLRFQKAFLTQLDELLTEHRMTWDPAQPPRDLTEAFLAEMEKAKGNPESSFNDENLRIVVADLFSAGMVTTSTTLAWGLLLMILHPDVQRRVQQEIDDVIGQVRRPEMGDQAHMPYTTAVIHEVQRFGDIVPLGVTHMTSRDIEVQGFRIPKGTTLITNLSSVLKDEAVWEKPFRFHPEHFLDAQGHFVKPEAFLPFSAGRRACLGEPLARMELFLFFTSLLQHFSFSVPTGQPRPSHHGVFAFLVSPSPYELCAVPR
Outline: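 Luminescent read-out of luciferin formed by 5 nM human CYP2D6 demethylating 30 uM Luciferin-ME EGE (Km level) over 60 min at room temperature after NADPH regeneration addition. Data normalized to full inhibition by 1.43 uM quinidine.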

Row | Compound | activity change, negative = inhibition | Potency
16 | O=C1NC(=O)C(c2ccccc2[N+](=O)[O-])=C1Nc1ccc(O)c(Cl)c1 | -15% (inactive) | 
17 | O=C(O)c1cccnc1Nc1cccc(C(F)(F)F)c1 | 4.8% (inactive) | 
18 | CC1(C)NC(=O)N(c2ccc([N+](=O)[O-])c(C(F)(F)F)c2)C1=O | 2.77% (inactive) | 
19 | CN1CCC(=C2c3ccccc3CCc3sccc32)CC1 |  | 1.26 µM (active)
20 | O=c1c(O)c(-c2cc(O)c(O)c(O)c2)oc2cc(O)cc(O)c12 | -15% (inactive) | 
21 | NC(=NCc1ccccc1)NC(=O)c1nc(Cl)c(N)nc1N |  | 5.01 µM (active)

system: not listed separately; assay: qHTS Assay for Identification of Small Molecule Antagonists for NFkB Signaling Pathway (AID 895; active = well fitted inhibition curve with a large enough effect in the signal ratio, with a control signal flat, not every such curve was filed as active; the % refers to the signal ratio; also: % is scaled to controls: 0 for no effect and ±100 for the full control effect); conditions: NFkB beta-lactamase reporter cells, FRET ratio 460/530, stimulated with 10 pM TNF alpha; series mostly up to 38.3 µM; activity change, negative = inhibition: at the top concentration
Outline: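 Beta-lactamase reporter read-out (460 and 530 nm emission ratio, 405 nm excitation, 2 hrs substrate loading RT) after 5 hr stimulation with 10 pM TNF alpha in compound-treated NFkB-bla ME-180 cells in low-serum medium.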

Row | Compound | activity change, negative = inhibition
22 | NNc1nncc2ccccc12 | -8.27% (inactive)
23 | COc1ccc2cc([C@H](C)C(=O)O)ccc2c1 | -11.3% (inactive)
24 | O=c1ccc2ccc(O)c(O)c2o1 | -5.71% (inactive)
25 | NCCCCNCCCN | 8.13% (inactive)
26 | COc1ccccc1N1CCN(CCN(C(=O)C2CCCCC2)c2ccccn2)CC1 | -0.929% (inactive)

system: not listed separately; assay: qHTS Assay for Identification of Small Molecule Agonists for Thrombopoietin (TPO) Signaling Pathway (AID 917); conditions: TPO signaling pathway reporter cells, agonist qHTS, stimulated with TPO at its EC50; series mostly up to 38.5 µM; activity, positive = activation: at the top concentration; also: potency is read from the fitted curve at half-maximal effect; as to activity, positive = activation: % is scaled to controls: 0 for no effect and ±100 for the full control effect
Outline: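 Stimulation at the TPO EC50 (26 pM final) was used to detect activators. Ba/F3 mouse cells bearing human TPO receptor and a luciferase reporter under the Glycoprotein IIb promoter were exposed to compounds for 24 hrs at 37 C.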

Row | Compound | activity, positive = activation | Potency
27 | O=C(O)c1cccnc1Nc1cccc(C(F)(F)F)c1 | -13.9% (inactive) | 
28 | CC1(C)NC(=O)N(c2ccc([N+](=O)[O-])c(C(F)(F)F)c2)C1=O | -21.6% (inactive) | 
29 | NNc1nncc2ccccc12 |  | 0.0398 µM (active)
30 | CNC[C@H](O)c1ccc(O)c(O)c1 | -3.52% (inactive) | 
31 | O=Nc1c(-c2c(O)[nH]c3cc(Br)ccc23)[nH]c2ccccc12 |  | 0.251 µM (active)
32 | COc1ccc2cc([C@H](C)C(=O)O)ccc2c1 | 1.26% (inactive) | 
33 | Cc1c(OCC(F)(F)F)ccnc1CS(=O)c1nc2ccccc2[nH]1 (stereo unspecified) | 15.3% (inactive) | 
34 | NC(=NCc1ccccc1)NC(=O)c1nc(Cl)c(N)nc1N |  | 12.6 µM (active)
35 | COc1ccccc1N1CCN(CCN(C(=O)C2CCCCC2)c2ccccn2)CC1 | -19.5% (inactive) | 
36 | Nc1nc(OCc2ccccc2)c2[nH]cnc2n1 | -18.5% (inactive) | 
